# Assay results: PubChem BioAssay AID1423 (NMMLSC, 2008)
# About 750 (0.34%) of roughly 220,000 compounds were called active. What follows is part of a selection rich in actives, with near analogues and random picks from the rest. Unmarked numbers belong to inactive results. No stated cut-off is given here; in the data, active means response below about 60% or above about 140%; inactive means in between.
# Biological target: Guanine nucleotide-binding protein G(o) subunit alpha (Homo sapiens) (UniProt P09471)
# Sequence (P09471 whole entry, looked up): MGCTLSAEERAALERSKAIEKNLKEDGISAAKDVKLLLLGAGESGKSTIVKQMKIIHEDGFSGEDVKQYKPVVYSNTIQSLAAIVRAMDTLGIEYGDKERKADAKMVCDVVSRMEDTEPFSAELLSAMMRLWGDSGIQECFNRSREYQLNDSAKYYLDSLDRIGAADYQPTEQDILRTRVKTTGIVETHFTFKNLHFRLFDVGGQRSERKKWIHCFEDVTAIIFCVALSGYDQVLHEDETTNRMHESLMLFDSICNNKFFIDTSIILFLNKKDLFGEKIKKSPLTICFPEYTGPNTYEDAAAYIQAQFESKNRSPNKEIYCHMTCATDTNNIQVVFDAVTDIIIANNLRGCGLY
# Assay: compounds changing RGS8 association with Galphao – biochemical, multiplexed bead flow cytometry, primary screen (AID 1423);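 further: Galphao activated as the GDP aluminium fluoride complex binding bead-coupled RGS8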
# Settings: at 10 µM, actives lie on both sides
row,SMILES,response (percent of control binding)
1,COc1cccc2c(N/N=C/c3ccco3)cc(C)nc12,96.9%
2,O=C(c1ccccc1)C(Cn1cncn1)C(Sc1ccccc1)c1ccccc1 (centres undefined),92.9%
3,COc1ccc(CC(=O)n2nc(-c3cccnc3)nc2N)cc1,101%
4,COc1ccc(C(=O)NNC(=O)c2cc(C)[nH]n2)cc1,121%
5,Cc1ccc(S(=O)(=O)N2CCC(C(=O)N[C@@H](C)C(=O)NCc3ccco3)CC2)cc1,103%
6,O=C(CCSc1ccccc1)N1CCN(c2ccccc2F)CC1,99.9%
7,O=C(NC1CCCCC1)C1CCCN(S(=O)(=O)c2ccc(Br)s2)C1 (centres undefined),96.9%
8,Cc1ccc(C(=O)C(=S)N2CCOCC2)cc1,110%
9,COc1ccc(OC)c(-n2c(-c3ccn[nH]3)n[nH]c2=S)c1,98.6%
10,C=CCNC(=O)COC(=O)c1ccccc1C(=O)N(C)C1CCCCC1,103%
11,CN1CCN(C2=NCCO2)CC1,100%
12,Cc1c(NC(=O)C(=O)N/N=C/c2cccs2)c(=O)n(-c2ccccc2)n1C,103%
13,Cc1ccc2c(N)c(C(=O)c3ccccc3)sc2n1,104%
14,O=C(CC1SC(=Nc2ccccc2F)N(CCN2CCOCC2)C1=O)Nc1ccc(F)cc1F (centres undefined),97.3%
15,Cc1ccccc1/[N+]([O-])=C/c1ccncc1,100%
16,C=C(C)CNC(=S)/N=c1\scc(C)n1CC,98.7%
17,COc1ccccc1-n1cn[nH]c1=S,102%
18,Cc1ccc(S(=O)(=O)N2CCN(C(=O)COC(=O)c3c(C)noc3C)CC2)c(C)c1,103%
19,N#Cc1nc(COc2ccc(-c3ccccc3)cc2)oc1NCc1cccnc1,167% [activator] (active)
20,CC(NC(=O)COC(=O)C1CCN(S(=O)(=O)c2ccccc2C(F)(F)F)CC1)c1ccccc1 (centres undefined),148% [activator] (active)
21,CCOC(=O)CCNC(=O)N1CCCC(C(=O)c2ccccc2SC)C1 (centres undefined),90.6%
22,Cn1cc(CCC(=O)N2CCCC(C(=O)c3ccc(C(C)(C)C)cc3)C2)cn1 (centres undefined),98.1%
23,Cc1cc(=O)[nH]c(SCC(=O)Nc2ccc(Br)cc2)n1,93.2%
24,CC(C)(O)C#Cc1ccc(C(=O)N2CCC(C(N)=O)(N3CCCCC3)CC2)cc1,100%
